The results in this text go back to PubChem BioAssay (EPA / NIEHS).

Results filed as inconclusive are left out. Calls of active or inactive are those of the source. How the source made its calls, unless noted: active means hit-call score of the fitted dose curve at least 0.9, where 1 is the maximum; inactive means score below 0.9.

One may read the AC50 as the midpoint of the concentration-response curve, whichever way the signal moves.

Nuclear receptor subfamily 1 group I member 3 (Homo sapiens), sequence (Q14994 whole entry, looked up, the tested form may be a part): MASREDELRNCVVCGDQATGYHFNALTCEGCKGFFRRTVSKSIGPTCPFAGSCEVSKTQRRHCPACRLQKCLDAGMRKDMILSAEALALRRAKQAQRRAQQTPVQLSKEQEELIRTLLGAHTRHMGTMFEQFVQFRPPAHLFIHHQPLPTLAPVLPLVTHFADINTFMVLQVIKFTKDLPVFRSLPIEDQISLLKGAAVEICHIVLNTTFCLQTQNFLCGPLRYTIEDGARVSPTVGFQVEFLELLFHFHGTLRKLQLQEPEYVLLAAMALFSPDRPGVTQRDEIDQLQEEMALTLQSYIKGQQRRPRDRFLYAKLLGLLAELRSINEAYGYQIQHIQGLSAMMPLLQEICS

Tested on in one test: not listed separately
The test can be described thus: ATG_TGFb_CIS: Attagene CIS-FACTORIAL HepG2 Assay for human Transforming Growth Factor (TGF) (AID 2282967). The note with it: HepG2 Attagene CIS TGFb reporter, mRNA transcription; actives raise or lower the signal. Summed up: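 Endogenous TGFB1-linked transcription factor activity read as reporter mRNA via RT-PCR and capillary electrophoresis, 24 h after dosing transiently transfected HepG2 cells. Gain or loss of signal fitted relative to DMSO.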
Consider `Nc1ccc2c(O)cc(S(=O)(=O)O)cc2c1`, for which the call was inactive.
Still for that read-out and setting: for `O=P(O)(O)O` the value was “inactive”.
Turning to `CC1(C)O[C@@H]2C[C@H]3[C@@H]4CCC5=CC(=O)C=C[C@]5(C)[C@@]4(F)[C@@H](O)C[C@]3(C)[C@]2(C(=O)CO)O1`, the call was inactive.
Still for that read-out and setting: for `CCc1ncc(C)[nH]1` the value was “inactive”; for `CN(C)C(=S)SC(=S)N(C)C`, “inactive”; for `CC(C)=CCCC(C)CCOC=O` (stereo not drawn), “inactive”.
Take `C=C(C)[C@H]1CC=C(C)C(=O)C1`: the call was inactive.
Still for that read-out and setting: next, `CCOC(=O)[C@@H](C)Oc1ccc(Oc2nc3ccc(Cl)cc3o2)cc1`: “inactive”; `O=C1OC(=O)c2c(Cl)c(Cl)c(Cl)c(Cl)c21`: “inactive”.
Regarding `C[C@H](CCC(=O)NCC(=O)O)[C@H]1CC[C@H]2[C@@H]3[C@H](O)C[C@@H]4C[C@H](O)CC[C@]4(C)[C@H]3C[C@H](O)[C@]12C`, the result was inactive.
Turning to `C1CCCCC1`, the result was inactive.
Take `CCC(=O)OCCOc1ccccc1`: the outcome was inactive.
Same read-out and setting: next, `CC(C)(C)OC(=O)c1ccc(O)cc1`: “inactive”; `COc1ccc(CCO)cc1`: “inactive”; `C=C1C[C@]23C[C@@]1(O)CC[C@H]2[C@@]12C=C[C@H](O)[C@@](C)(C(=O)O1)[C@H]2[C@@H]3C(=O)O`: “inactive”.
Turning to `COc1cc(C(C)C)ccc1C`, the result was inactive.
For `CC(C)OCCO`, the molecule was classed as inactive.
With `CC(C)(CO)[C@@H](O)C(=O)NCCC(=O)O`, the molecule was classed as inactive.
Still for that read-out and setting: next, `CCCCC(CC)C(=O)OC(C)C` (stereo not drawn): “inactive”.
The same measure, in the same setting: next, `CCCCCCCC(=O)OCC(O)CO` (stereo not drawn): “inactive”; `Cc1cc(=O)oc2cc(N(C)C)ccc12`: “inactive”; `O=C(O)c1ccc(O)cc1`: “inactive”.
The same measure, in the same setting: for `CSCCC=O` the value was “inactive”.
As to `CCC1(c2ccccc2)C(=O)NCNC1=O`, the result was inactive.
Same read-out and setting: for `CS(=O)(=O)c1ccc(C2=C(c3ccccc3)C(=O)OC2)cc1` the value was “inactive”.
As for `CC(C)C(OC(=O)c1ccccc1)C(C)(C)COC(=O)c1ccccc1` (stereo not drawn), the outcome was inactive.
`CCCC(C)C(O)CC` (stereo not drawn): the outcome was inactive.
Turning to `CC(=O)O[C@@H]1C[C@@H]2CC[C@@]1(C)C2(C)C`, the call was inactive.
On the same count and under the same terms, next, `COc1ccccc1N=Nc1c(S(=O)(=O)O)cc2cc(S(=O)(=O)O)cc(NC(C)=O)c2c1O`: “inactive”.
On the same count and under the same terms, for `CCCC(=O)OCCc1ccccc1` the value was “inactive”; for `CSc1c(Cl)c(Cl)c(Cl)c(Cl)c1Cl`, “inactive”.
As to `CCC(Cl)C(Cl)C(Cl)CC(Cl)C(Cl)C(C)Cl` (stereo not drawn), the AC50 is 64.6 µM (active).
For the molecule `OCC#CCO`, the result was inactive.
On the same count and under the same terms, for `CCCC[O][Al]([O]CCCC)[O]CCCC` the value was “inactive”; for `O=C(CC(=O)c1ccccc1)c1ccccc1`, “inactive”.
Regarding `CN(C)C(=O)Nc1ccc(Oc2ccc(Cl)cc2)cc1`, the call was inactive.
Still for that read-out and setting: for `Cc1ncc([N+](=O)[O-])n1CCO` the value was “inactive”; for `CCCCCCC(=O)c1ccccc1`, “inactive”; for `O=C1OC[C@H](Cc2cccc(O)c2)[C@H]1Cc1cccc(O)c1`, “inactive”.

Tested on in a further test: not listed separately
The test can be described thus: ATG_VDRE_CIS: Attagene CIS-FACTORIAL HepG2 Assay for human Vitamin D Receptor Element (VDRE) (AID 2282968). The note with it: HepG2 VDRE cis-reporter transcription, actives raise or lower the signal. Summed up:
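Compounds were applied for 24 h to HepG2 cells transfected with promoter-regulated reporter units. Total RNA was reverse-transcribed, and reporter amplicons were fluorescently labelled and sized by capillary electrophoresis.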
`O=P(O)(O)O`: the call was inactive.
`CC1(C)O[C@@H]2C[C@H]3[C@@H]4CCC5=CC(=O)C=C[C@]5(C)[C@@]4(F)[C@@H](O)C[C@]3(C)[C@]2(C(=O)CO)O1`: the call was inactive.
`CCc1ncc(C)[nH]1`: the molecule was classed as inactive.
On to `C=C(C)[C@H]1CC=C(C)C(=O)C1`, for which the call was inactive.
On the same count and under the same terms, next, `CCOC(=O)[C@@H](C)Oc1ccc(Oc2nc3ccc(Cl)cc3o2)cc1`: “inactive”; `C[C@H](CCC(=O)NCC(=O)O)[C@H]1CC[C@H]2[C@@H]3[C@H](O)C[C@@H]4C[C@H](O)CC[C@]4(C)[C@H]3C[C@H](O)[C@]12C`: “inactive”; `CCC(=O)OCCOc1ccccc1`: “inactive”.
Consider `CC(C)(C)OC(=O)c1ccc(O)cc1`, for which the AC50 is 45.4 µM (active).
As to `COc1ccc(CCO)cc1`, the molecule was classed as inactive.
Still for that read-out and setting: next, `C=C1C[C@]23C[C@@]1(O)CC[C@H]2[C@@]12C=C[C@H](O)[C@@](C)(C(=O)O1)[C@H]2[C@@H]3C(=O)O`: “inactive”; `COc1cc(C(C)C)ccc1C`: “inactive”.
Same read-out and setting: next, `CCCCC(CC)C(=O)OC(C)C` (stereo not drawn): “inactive”.
Turning to `Cc1cc(=O)oc2cc(N(C)C)ccc12`, the result was inactive.
On the same count and under the same terms, next, `CCC1(c2ccccc2)C(=O)NCNC1=O`: “inactive”; `CCCC(C)C(O)CC` (stereo not drawn): “inactive”; `CC(=O)O[C@@H]1C[C@@H]2CC[C@@]1(C)C2(C)C`: “inactive”.
Consider `CCCC(=O)OCCc1ccccc1`, for which the outcome was inactive.
Same read-out and setting: for `CSc1c(Cl)c(Cl)c(Cl)c(Cl)c1Cl` the value was “inactive”.
With `CCC(Cl)C(Cl)C(Cl)CC(Cl)C(Cl)C(C)Cl` (stereo not drawn), the AC50 is 3.17 µM (active).
On to `OCC#CCO`, for which the molecule was called inactive.
Turning to `CCCC[O][Al]([O]CCCC)[O]CCCC`, the call was inactive.
On the same count and under the same terms, for `O=C(CC(=O)c1ccccc1)c1ccccc1` the value was “inactive”; for `CN(C)C(=O)Nc1ccc(Oc2ccc(Cl)cc2)cc1`, “inactive”.
As for `O=C1OC[C@H](Cc2cccc(O)c2)[C@H]1Cc1cccc(O)c1`, the AC50 is 21.8 µM (active).

Another test concerns the target Nuclear receptor subfamily 1 group I member 3 (Homo sapiens) (UniProt Q14994). Put plainly: ATG_CAR_TRANS: Attagene TRANS-FACTORIAL HepG2 Assay for human Constitutive Androstane Receptor (CAR) (AID 2282969; active means hit-call score of the fitted dose curve at least 0.9, where 1 is the maximum;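 further: activators raise reporter mRNA above DMSO so AC50 marks induction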). The note with it: HepG2 Attagene TRANS-FACTORIAL CAR reporter. Summed up: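 Transiently transfected HepG2, multiplex TRANS reporters (CAR-Gal4 chimera driving GAL4-UAS reporter). 24 h dosing. Readout: reporter transcript by RT-PCR + capillary electrophoresis, fluorescence intensity; positive direction vs DMSO.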
With `Nc1ccc2c(O)cc(S(=O)(=O)O)cc2c1`, the result was inactive.
Same read-out and setting: for `CN(C)C(=S)SC(=S)N(C)C` the value was “inactive”.
Still for that read-out and setting: for `CC(C)=CCCC(C)CCOC=O` (stereo not drawn) the value was “inactive”; for `O=C1OC(=O)c2c(Cl)c(Cl)c(Cl)c(Cl)c21`, “inactive”.
Same read-out and setting: for `C1CCCCC1` the value was “inactive”; for `CC(C)OCCO`, “inactive”.
With `CC(C)(CO)[C@@H](O)C(=O)NCCC(=O)O`, the result was inactive.
Same read-out and setting: for `CCCCCCCC(=O)OCC(O)CO` (stereo not drawn) the value was “inactive”; for `O=C(O)c1ccc(O)cc1`, “inactive”.
On the same count and under the same terms, for `CSCCC=O` the value was “inactive”.
On the same count and under the same terms, next, `CS(=O)(=O)c1ccc(C2=C(c3ccccc3)C(=O)OC2)cc1`: “inactive”; `CC(C)C(OC(=O)c1ccccc1)C(C)(C)COC(=O)c1ccccc1` (stereo not drawn): “inactive”.
For the molecule `COc1ccccc1N=Nc1c(S(=O)(=O)O)cc2cc(S(=O)(=O)O)cc(NC(C)=O)c2c1O`, the molecule was classed as inactive.
Regarding `Cc1ncc([N+](=O)[O-])n1CCO`, the call was inactive.
Still for that read-out and setting: next, `CCCCCCC(=O)c1ccccc1`: “inactive”.
